Most compounds without a hit are left out; they make up all but 17% or so of the library.
TDP1 cell noCPT: qHTS for Inhibitors of human tyrosyl-DNA phosphodiesterase 1 (TDP1): qHTS in cells in absence of CPT. hit rate 15% among 420,000. DT40 Tdp1-/- hTDP1 cells, no CPT, ATP luminescence, 48 h. AID 686978, 2013. Potency, µM (series often up to 46.2 µM), for the others: at the highest dose activity change, negative = growth inhibition, hits mostly inhibitors; note: % is set by controls: 0 for no effect and ±100 for the full control effect; nearly all actives have a fitted effect of over 55% in size
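No-CPT arm: Tdp1-/-;hTDP1 DT40 cells (400/well) plus compounds, incubated ≥48 hr at 37 °C. Readout CellTiter-Glo luminescence.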
TDP1 cell CPT: DT40-hTDP1 cell growth loss with CPT; chicken DT40 Tdp1-/-;hTDP1 cells + 20 nM CPT, ATP luminescence, 48 h; Potency, µM (doses to about 46.2 µM), inactives show top-dose activity change, negative = growth inhibition, actives largely listed as inhibitors; hit rate 12% among 420,000; note: % is set by controls: 0 for no effect and ±100 for the full control effect; nearly all actives have a fitted effect of over 55% in size
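Chicken DT40 Tdp1-/- cells stably complemented with human TDP1 were seeded at 400 cells/well in medium containing 20 nM camptothecin, exposed to pin-transferred compounds, and grown at 37 °C for at least 48 hr. Viability was read as ATP luminescence.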
TDP1 block: TDP1 (human) enzyme inhibition. Potency, µM (titrated, usually from 130 µM), for inactives: at the top dose activity change, negative = inhibition, usual class: inhibitors. hit rate 0.28% among 350,000. Q9NUW8. recombinant TDP1, AlphaScreen DNA substrate cleavage; note: % is set by controls: 0 for no effect and ±100 for the full control effect; nearly all actives have a fitted effect of over 40% in size
Target sequence (Q9NUW8 whole entry, looked up): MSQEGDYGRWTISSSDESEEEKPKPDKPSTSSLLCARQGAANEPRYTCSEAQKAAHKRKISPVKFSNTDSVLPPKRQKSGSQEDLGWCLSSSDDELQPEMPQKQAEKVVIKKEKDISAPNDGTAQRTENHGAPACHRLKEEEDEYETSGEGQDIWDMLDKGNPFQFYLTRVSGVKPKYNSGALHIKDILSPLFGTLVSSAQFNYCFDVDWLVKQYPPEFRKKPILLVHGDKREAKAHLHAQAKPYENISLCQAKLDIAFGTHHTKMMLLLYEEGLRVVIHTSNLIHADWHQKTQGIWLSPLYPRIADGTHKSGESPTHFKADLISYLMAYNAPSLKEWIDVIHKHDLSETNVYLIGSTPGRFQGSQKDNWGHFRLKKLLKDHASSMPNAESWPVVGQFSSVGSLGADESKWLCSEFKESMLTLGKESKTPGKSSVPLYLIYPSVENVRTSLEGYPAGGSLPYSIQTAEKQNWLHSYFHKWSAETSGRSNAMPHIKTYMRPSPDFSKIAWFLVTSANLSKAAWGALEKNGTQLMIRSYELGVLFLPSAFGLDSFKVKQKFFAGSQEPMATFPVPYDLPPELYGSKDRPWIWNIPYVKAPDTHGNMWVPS
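AlphaScreen read-out: signal falls as enzyme removes the 3' tyrosine-FITC from a 5'-biotinylated DNA oligo (15 nM, 5 min, RT). Enzyme was E. coli-made recombinant Tdp1 at 1 nM, exposed to compound for 15 min beforehand; beads 10 ug/ml, 10 min.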
ClpP mod: qHTS Assay for Activators of ClpP; ATP-dependent Clp protease proteolytic subunit (Bacillus subtilis (strain 168)), P80244; purified B. subtilis ClpP, FRET peptide cleavage, 20 min; Potency, µM (highest dose often 57.5 µM), inactives show at the highest dose activity change, negative = active; hit rate 1.9% among 340,000; active = well fitted falling curve with a large enough effect; inconclusive = small, poorly fitted or top-dose-only effect; inactive = no such curve, though single readings can be large or run the other way; note: the source files actives as falling curves though it sought activators and does not explain the sign; nearly all actives have a fitted effect of over 65% in size
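FRET quenching reversal measured ClpP activation: 10 microg/mL B. subtilis ClpP at pH 8 with the FRET-FV decapeptide, read at 430 nm after 320 nm excitation. The 20-min minus 0-min signal was scaled between DMSO/no-enzyme wells and ADEP (5.8 microM final).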
* marks the source's active call; other numbers are inactive results; ? = inconclusive; · = no result given; [ ] = dose if it differs, or a comment. Unless noted, calls come from the whole dose curve; as a rule, active = well fitted curve in the direction sought with a large enough effect; inconclusive = small, poorly fitted or top-dose-only effect, or another doubt; inactive = no such curve, though single readings can be large; an effect the other way counts as inactive or inconclusive. Potency is the fitted concentration of half-maximal effect.

SMILES	TDP1 cell noCPT	TDP1 cell CPT	TDP1 block	ClpP mod
COc1ccc(CCN(C)CC(O)COC(c2ccc(F)cc2)c2ccc(F)cc2)cc1OC (centres undefined)	?	16µM*	·	1%
CCCn1c(SCC(O)c2ccccc2)nc2ccccc21 (centres undefined)	?	-26%	-9%	0%
NC(=O)CC(NC(=O)c1cccc(Br)c1)c1ccc(N2CCC(N3CCCC3)CC2)c([N+](=O)[O-])c1 (centres undefined)	-19%	5%	8%	3%
O=C(Nc1ccc(S(=O)(=O)N2CCCC2)cc1)c1ccc(CN2CCOCC2)cc1	?	?	5%	1%
CC1CCCN(CCOCCOc2ccc(Br)cc2Cl)C1 (centres undefined)	18µM*	18µM*	-3%	0%
CCc1nnc(SCc2ccc([N+](=O)[O-])cc2)nc1CC	-26%	-17%	·	-2%
CSc1ccc(CN2CCC2(C)C(=O)NC2CCN(Cc3ccccc3)CC2)cc1 (centres undefined)	18µM*	26µM*	·	2%
O=C(NC(=S)N1CCN(c2ccc([N+](=O)[O-])cc2)CC1)c1ccc(F)cc1	26µM*	?	-2%	-2%
CN(C)c1ccc(NC(=O)CCCc2ccccc2)cc1	-6%	-25%	7%	0%
O=C(Oc1c(CN2CCOCC2)cc(Cl)c2cccnc12)c1cccs1	4.6µM*	4.1µM*	8%	1%
CC(=O)Nc1ccc(SCCN2CCN(C)CCC2=O)cc1	·	·	1%	·
O=C(/C=C/c1ccco1)NC(=S)Nc1cccc(-c2nc3ccccc3o2)c1	3.3µM*	4.6µM*	6%	4%
CC(=O)c1ccc(-c2ccc(C(=O)NC3CCCCCC3)o2)cc1	-11%	10%	6%	·
Cc1cccc(N2CCN(C(=O)c3cc(S(=O)(=O)N4CCOCC4)cn3C)CC2)c1C	?	?	·	1%
COc1cccc(CNC(=O)c2cc3ccc4cccnc4c3[nH]2)c1	-24%	-21%	0%	-6%
O=C(NNC(=O)C1CC1)c1ccccc1[N+](=O)[O-]	0%	2%	1%	0%
CN(C)Cc1ccccc1-c1nc(N(C)Cc2ccco2)c2ccccc2n1	8.2µM*	18µM*	7%[56.1 µM]	·
CC1CCC2(CC1)NC(=O)N(CC(=O)N1CCN(c3ccccc3)CC1)C2=O (centres undefined)	0%	-21%	1%	1%
COc1ccc(CCNc2ccc(C(CC(N)=O)NC(=O)c3ccc(Br)cc3)cc2[N+](=O)[O-])cc1 (centres undefined)	16µM*	23µM*	4%	-2%
COc1ccc(CNC(=O)C[C@H]2C[C@H](C(=O)N(C(C)C)C(C)C)[C@@]3(C)c4[nH]c5ccc(Cl)cc5c4CCN3C2=O)cc1OC	18µM*	18µM*	3%[56.1 µM]	0%
Cc1ccc(C)c(Nc2ncnc3onc(C)c23)c1	?	?	2%	-1%
Cc1ccc(C)c(N2CCN(S(=O)(=O)c3cc(C(=O)Nc4ccc(Oc5ccccc5)cc4)ccc3F)CC2)c1	?	?	0%	-5%
COc1ccc(S(=O)(=O)N2CCCCCC2)cc1C(=O)N(C)CC(=O)Nc1ccccc1Cl	21µM*	?	·	1%
C=C(C)Cn1c(SCC(=O)N/N=C/c2c(O)ccc3ccccc23)nc2ccccc2c1=O	6.5µM*	7.3µM*	6%	-1%
O=c1[nH]c(SCc2ccc(F)cc2)nc2c1CCCC2	?	?	0%	2%
SMILES	TDP1 cell noCPT	TDP1 cell CPT	TDP1 block	ClpP mod
Cc1cc(C)c(C(=O)/C=C/c2cccc3ccccc23)c(=O)[nH]1	9.2µM*	16µM*	8%	-11%
CC1CCN(C(=O)c2[nH]c(C(F)(F)F)nc2-c2ccccc2)CC1	11%	1%	·	1%
CC1CCN(CC(=O)Nc2ccccc2-c2ccccc2)CC1	?	18µM*	0%	-1%
COc1ccc(NC(=O)CSc2c3c(nc4ccccc24)CCCC3)c(OC)c1	18µM*	21µM*	3%	-2%
Cc1cccc(C(=O)NCC(=O)Nc2ccncc2)c1	?	-28%	·	0%
CN(CCCn1ccc(NC(=O)OCc2ccccc2)nc1=O)Cc1ccco1	-5%	1%	·	-1%
O=C(C1CC(=O)N(C2CCCC2)C1)N1CCN(c2ccccc2)CC1 (centres undefined)	0%	-6%	4%	1%
O=S(=O)(c1ccc2c(c1)C(=NO)c1cc(S(=O)(=O)N3CCCCC3)ccc1-2)N1CCCCC1	2.9µM*	4.1µM*	·	28µM*
Cc1ccc(-c2cc(C(=O)N(C)Cc3cnn(C)c3C)c3cc(Br)ccc3n2)cc1	10µM*	7.3µM*	3%	-20%
C=CCN1C(c2ccc(Br)cc2)=CS/C1=C(/C#N)c1nnc(N2CCOCC2)n1-c1ccccc1	8.2µM*	7.3µM*	1%	·
COc1cc2c(NC3CCN(C)CC3)nc(N3CCN(C)CC3)nc2cc1OCCCN(C)C	?	?	·	4%
COc1cc(NC(=O)Cn2cnc3c(NCc4ccccc4)ncnc32)cc(OC)c1OC	3%	3%	-3%[56.1 µM]	-2%
Cc1nonc1C(=O)N/N=C/c1ccc(O)c(O)c1	?	?	-2%	28µM*
Cc1cccc(C(=O)NCC(=O)NCCCSc2ccccc2)c1	?	?	-3%[0.505 µM]	1%
CCCc1cc(=O)oc2cc(OC(=O)CN3C(=O)NC4(CCCC4)C3=O)ccc12	-27%	-21%	·	0%
COc1cc2c(cc1OC)CN(C(=O)CNC(=O)c1ccc(OC(F)F)cc1)CC2	-9%	10%	3%	-2%
Cc1ccc(-c2onc(C)c2C)cc1S(=O)(=O)N1c2ccccc2CC1C (centres undefined)	16µM*	?	3%	1%
COCCNCc1nc2sc(C)c(-c3ccccc3)c2c(=O)[nH]1	?	?	3%	·
O=C(Nc1ccc(Cl)cc1)Nc1ccccc1Sc1ncc([N+](=O)[O-])s1	6.5µM*	6.5µM*	7%	0%
CCCCCCSc1cccc(-c2nc3ccc(Cl)cn3c2NCc2ccccc2)c1	23µM*	21µM*	-5%	-11%
COc1cc(/C=N/NC(=S)NCc2ccco2)cc(OC)c1OC	?	16µM*	0%	-7%
CCN(CC)S(=O)(=O)c1ccc(NC(=O)[C@H](CSCc2ccccc2)N2Cc3ccccc3C2=O)cc1	?	21µM*	2%	-1%
C=CCN1C(=O)CSc2ccc(C(=O)NCCC3=CCCCC3)cc21	?	?	-2%	-1%
COc1ccc(NC(=O)c2c(NCc3cccc(F)c3)sc3c2CCC3)c(OC)c1	10µM*	13µM*	5%	0%

Screens: PubChem BioAssay, National Center for Advancing Translational Sciences (NCATS)
